Compound activity (PubChem)
KCNQ2 block: rat KCNQ2 potassium channel inhibitors, primary screen, cell-based, CHO-K1, FluxOR thallium flux, B-score; actives 1.1% (n = 310,000); B-score at 10 µM; 20 min; active compounds read low; Potassium voltage-gated channel subfamily KQT member 2 (Rattus norvegicus), O88943; AID 2156, 2009;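 active = fluorescence ratio B-score at most minus 3 library SDs, with starting brightness B-score within 2 library SDs, cut at about -5.5 in these data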
KCNQ2 pot: potentiators of rat KCNQ2 potassium channel; CHO-K1 KCNQ2, FluxOR thallium flux fluorescence; active compounds read high; Potassium voltage-gated channel subfamily KQT member 2 (Rattus norvegicus), O88943; AID 2239, 2010; actives 0.54% (n = 310,000); B-score at 10 µM;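 active = fluorescence ratio B-score at least 3 SD of library B-scores, with initial fluorescence B-score within 3 of them, cut at about 5.3 in these data; same plate scores as AID 2156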;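 also: B-score of peak minus minimum over baseline fluorescence ratio after K+ and Tl+ stimulus; positive B-score means potentiation of KCNQ2 with more thallium influx and brighter signal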
Kir21 conf inh: mouse Kir2.1 channel blockers, retest, confirmation, cell-based, FluxOR thallium flux, duplicate. Tl flux remaining, % of negative control (active compounds read low), % at 10 µM. actives 41% (n = 2,300). Kir2.1-expressing cells, FluxOR thallium flux fluorescence; active compounds read low. shares compounds with KCNQ2 pot;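 active = Primary-screen hit whose thallium flux fell at least 3 control SD below untreated wells in both duplicates, with normal baseline fluorescence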;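 also: 0% = blank wells without stimulus and 100% = stimulated no-compound controls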
HEK293 Tl flux: counter-screen for Kir2.1 inhibitors: effect in parental HEK293 cells; shares compounds with KCNQ2 pot; FluxOR thallium flux fluorescence; 0% = unstimulated blank wells; FluxOR signal as % of negative control (100 = no effect), % at 10 µM; actives 19% (n = 2,300); AID 2105;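 active = dye signal at least 3 control SD above or below untreated wells in both duplicates, raw fluorescence within 3, either direction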;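 also: percent is based on the flux ratio of peak minus minimum fluorescence over baseline F0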
CHO-K1 ctr: nonspecific thallium flux increase in parental CHO-K1, confirmation, counter-screen for KCNQ2 potentiator project, cell-based, FluxOR thallium flux, duplicate | shares compounds with KCNQ2 pot | parental CHO-K1 cells, FluxOR thallium flux fluorescence; zero = vehicle mean+3SD, 100% = vehicle-minus-blank window | activity increase over 3SD of controls, % at 10 µM | actives 43% (n = 1,200);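 active = signal rise of at least 3 SD above the untreated control mean, in both duplicate wells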;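 also: counter screen of KCNQ2 potentiator hits so any rise reflects channel-independent effects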
KCNQ1 sel pot: human KCNQ1 channel potentiation off-target, confirmation, selectivity assay for KCNQ2 potentiator project, cell-based, CHO, FluxOR thallium flux. shares compounds with KCNQ2 pot. CHO KCNQ1 stable, FluxOR thallium flux fluorescence; beyond 3SD, as % of vehicle-control signal. activation over 3SD threshold, % at 10 µM. actives 28% (n = 1,200);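 active = fluorescence ratio rise of at least 3 SD of vehicle wells above their mean, in both replicate wells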;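 also: 0% = vehicle mean plus 3 SD and 100% = vehicle minus unstimulated blank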
Target sequence (P51787 whole entry, looked up): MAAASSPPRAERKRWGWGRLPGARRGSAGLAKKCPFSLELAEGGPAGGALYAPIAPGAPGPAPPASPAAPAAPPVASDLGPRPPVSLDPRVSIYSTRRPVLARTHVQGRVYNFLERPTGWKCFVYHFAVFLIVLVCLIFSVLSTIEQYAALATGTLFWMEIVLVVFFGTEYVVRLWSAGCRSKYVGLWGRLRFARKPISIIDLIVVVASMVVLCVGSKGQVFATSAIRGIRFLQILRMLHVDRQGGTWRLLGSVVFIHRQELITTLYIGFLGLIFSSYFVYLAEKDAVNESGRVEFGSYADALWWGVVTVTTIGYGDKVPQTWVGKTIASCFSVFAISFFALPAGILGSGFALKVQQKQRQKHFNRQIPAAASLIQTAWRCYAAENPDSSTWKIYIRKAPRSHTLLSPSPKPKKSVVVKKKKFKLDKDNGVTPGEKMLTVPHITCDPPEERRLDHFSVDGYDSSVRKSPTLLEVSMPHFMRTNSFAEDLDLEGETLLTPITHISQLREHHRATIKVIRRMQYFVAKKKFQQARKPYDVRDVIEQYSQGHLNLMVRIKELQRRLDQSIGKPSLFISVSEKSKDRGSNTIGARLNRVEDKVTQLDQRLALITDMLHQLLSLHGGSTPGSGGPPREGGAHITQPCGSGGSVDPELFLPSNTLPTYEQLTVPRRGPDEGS
KCNQ2 pot conf: rat KCNQ2 channel potentiators, confirmation, cell-based, CHO, FluxOR thallium flux, duplicate; CHO-KCNQ2 cells, FluxOR thallium flux fluorescence; potentiation, less the hit threshold, % at 10 µM; actives 68% (n = 1,200); shares compounds with KCNQ2 pot;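 active = fluorescence ratio rising 3 SD or more over the vehicle control mean in both replicates, plus primary screen hit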;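 also: peak minus minimum thallium fluorescence divided by baseline after K/Tl stimulus; 0% = vehicle mean plus 3 SD and 100% = vehicle minus unstimulated blank difference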
Kir21 spec: mouse Kir2.1 channel activation off-target, confirmation, selectivity assay for KCNQ2 potentiator project, cell-based, HEK293, FluxOR thallium flux | shares compounds with KCNQ2 pot | HEK293 Kir2.1, FluxOR thallium flux fluorescence | activity over 3SD threshold, % at 10 µM | actives 2% (n = 1,200) | AID 2345, 2010;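 active = fluorescence ratio rise of at least 3 SD above the vehicle-control mean, seen in both replicates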;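 also: 0% = vehicle mean plus 3 SD and 100% = vehicle minus no-stimulus blank window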
KCNQ2 W236L MoA: potentiators of retigabine-insensitive KCNQ2 W236L, mechanism study for KCNQ2 potentiator project, cell-based, rat KCNQ2 W236L, CHO, automated patch clamp | shares compounds with KCNQ2 pot | automated patch clamp current | current increase over 3SD of negative controls (%), active compounds read high, % at 25 µM | actives 10% (n = 940) | AID 2558, 2010;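 active = current increase at least 3 SD of the untreated controls above them in both duplicate recordings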
Numbers without * were called inactive; i = inactive; / = no result shown. This is a sample that favours compounds with a hit; in the whole collection about 1.6% have one here.

SMILES | KCNQ2 block | KCNQ2 pot | Kir21 conf inh | HEK293 Tl flux | others
Cc1ccc(-n2cccc2C(=S)N=P(N(C)C)(N(C)C)N(C)C)cc1 | i | / | i | i
Cc1ccc(S(=O)(=O)NC(=S)NC2CCCCC2)cc1 | i | 4.1 | / | /
C/C(=N\NC(=O)c1cccc(Br)c1)c1ccccn1 | i | 7.7* | i | i | CHO-K1 ctr=-19;KCNQ1 sel pot=-11;KCNQ2 pot conf=-23;Kir21 spec=-36
COc1ccc(CCN2CCCC(CN(C)Cc3cc(OC)ccc3OC)C2)cc1 (configuration not stated) | i | 1.5 | / | /
COc1cc(/C=C2\C(=O)ON=C2c2ccccc2)cc(Br)c1O | i | 2 | i | 51%*
CC(C)CC(=O)/C(=C\c1ccc(Cl)cc1Cl)n1cncn1 | -5.6* | -5.6 | 44%* | i
Cc1cccc(OCC(O)CN2CCNCC2)c1 (configuration not stated) | i | 0.24 | / | /
Cc1cc(C)c(NC(=O)CC(C)(C)C)c(Cl)c1 | i | 25* | i | i | CHO-K1 ctr=-8;KCNQ1 sel pot=-28;KCNQ2 pot conf=73*;Kir21 spec=-29;KCNQ2 W236L MoA=i
CCOC(=O)C1(C)/C(=N/Nc2ccccc2Cl)C(=O)C(=O)N1c1ccccc1 (configuration not stated) | i | / | / | /
CCN1C(=O)N[C@@H](c2ccco2)C(C(=O)OC)=C1C | i | / | / | /
COC(=O)c1ccc(/C=C/c2c(-c3ccsc3)oc3ccc(N4CCOCC4)cc23)cc1 | i | 2 | / | /
O=C(c1cccnc1)N1CCN(c2c(Cl)cccc2[N+](=O)[O-])CC1 | i | 2 | / | /
COc1ccc(C2CC(=O)c3sc(NC(C)=O)nc3C2)cc1 (configuration not stated) | i | 0.57 | / | /
O=C(CCNS(=O)(=O)c1ccc(Br)cc1)N1CCN(c2ccccc2O)CC1 | i | / | / | /
CC(C)CC1Nc2ccc(C(=O)NCCCN3CCCCC3C)cc2NC1=O (configuration not stated) | i | / | / | /
COc1ccc(C(=O)NCC(=O)OCC(=O)c2ccc3c(c2)OCCO3)cc1 | i | 0.03 | / | /
CC(C)(C)c1csc(SCC(=O)Nc2ccc(Cl)cn2)n1 | i | 7* | i | i | CHO-K1 ctr=13*;KCNQ1 sel pot=10*;KCNQ2 pot conf=5.0*;Kir21 spec=-46;KCNQ2 W236L MoA=i
Cc1ccc(OCc2ccc(C(=O)O)o2)c([N+](=O)[O-])c1 | i | 1.4 | / | /
COc1ccc(CNC(=O)CN(C)Cc2ccc(SC)cc2)cc1 | i | / | i | i
Cc1cccc(NC(=O)CCCCCN2C(=O)[C@@H]3Cc4ccccc4CN3C2=O)c1 | i | / | / | /
C=CC(n1cncn1)C(O)(c1ccccc1)c1ccccc1 (configuration not stated) | i | 0.11 | / | /
CN[C@H]1CC[C@@H](c2ccc(Cl)c(Cl)c2)c2ccccc21 | i | / | 32%* | i
Cc1nc(SCC(=O)NCc2ccco2)c2c(C)c(C)sc2n1 | i | / | / | /
CCn1c(COc2ccc(C)cc2)nnc1SCc1ccc(C#N)cc1 | i | / | 68%* | i
COc1cc(C(=O)NC(=S)Nc2ccccc2N2CCCC2)cc(OC)c1OC | i | / | / | /
SMILES | KCNQ2 block | KCNQ2 pot | Kir21 conf inh | HEK293 Tl flux | others
CCOc1cccc2cc(C(=O)NCc3ccccc3)c(=N)oc12 | i | / | / | /
COC(=O)C1Cc2c([nH]c3ccccc23)C2(CCN(Cc3ccccc3)CC2)N1 (configuration not stated) | i | / | 68%* | i
CN(NS(=O)(=O)c1ccc(Cl)cc1)c1ncc(C(F)(F)F)cc1Cl | i | 3.4 | 58%* | i
COCc1cc(CNC(=O)C2CCC(=O)N(Cc3ccccc3OC)C2)[nH]n1 (configuration not stated) | i | 0.68 | / | /
COc1cc(NC(=O)Cn2c(=O)n(-c3cccc(C)c3)c(=O)c3c(C)c(C)sc32)cc(OC)c1 | i | / | / | /
Cc1cc(/C=C2\NC(=S)NC2=O)c(C)n1-c1cccnc1 | i | 0.29 | / | /
O=C1C(c2ccc(F)cc2)N(C2CCCCC2)C(=O)CN1C1CCCC1 (configuration not stated) | i | / | / | /
CC(C)[C@@H](C(=O)N[C@@H](Cc1ccccc1)C(=O)O)N1C(=O)N2CCc3c([nH]c4ccccc34)[C@@]2(C)C1=O | i | / | / | /
Cc1cc(C(=O)NCc2cccc(Cl)c2)c2ccccc2n1 | i | / | / | /
O=C(c1ccc(Cl)cc1)C1CCN(Cc2ccccc2)CC1 | i | / | 20%* | i
OC(CNCc1ccccn1)c1ccccc1 (configuration not stated) | i | 0.24 | / | /
CN1CCC(N(C)C(=O)c2cc(=O)c3ccccc3o2)CC1 | i | / | i | i
CCn1cc(CCC(=O)NCc2ccccc2OC)c2ccccc21 | i | 0.26 | 50%* | i
CCNc1oc(-c2cccc3ccccc23)nc1C#N | i | / | / | /
COc1ccc(-c2nc(CN3CCC(C(=O)N4CCOCC4)CC3)c(C)o2)cc1C | i | 0.04 | / | /
CCOC(=O)N1CCN(C(=O)c2ccc3c(c2)N=C(CC)c2cc(C)ccc2S3)CC1 | i | / | / | /
O=C(COc1c(Br)cc(Br)c2cccnc12)N1CCCCC1 | i | 4.6 | / | /
CCc1ccc(N2CC(C)Cn3c2nc2c3c(=O)[nH]c(=O)n2C)cc1 (configuration not stated) | i | 0.7 | / | /
